# Source: PubChem BioAssay (NCATS)
# Inconclusive results are not listed.
# Test: qHTS for identification of novel therapeutic agents for treatment of microphthalmiaassociated transcription factor (MiT) renal cell carcinoma (RCC) (AID 1963991)
# Details: TFE3-RCC viability, CellTiter-Glo, 48 h; measured here: UOK124 Z-AUC; stronger effect = lower value
# Summary of the method: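 Three TFE3-fusion RCC cell lines (UOK109, UOK124, UOK145), 500 cells/well, were exposed to the 1912-compound MIPE 4.0 library for 48 hours at 37 C. Viability was read by CellTiter-Glo luminescence, normalised to DMSO (100%) and empty wells (0%), with 11-concentration curve fits.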
row,Compound,z-score
1,C#CCN(C)CC1=Cc2ccccc2Oc2ccccc21,0.413
2,O=C1NC(=O)C(c2cnc3ccccn23)=C1c1cn2c3c(cccc13)CN(C(=O)N1CCOCC1)CC2,-1.78
3,Cc1ccc(C(=O)N(CCCN)[C@@H](c2nc3cc(Cl)ccc3c(=O)n2Cc2ccccc2)C(C)C)cc1,-1.53
4,CCC[C@H](Nc1nc(-c2ccc(NC(=O)NCC)c(OC)c2)ncc1C)c1cccnc1,-3.81
5,C[C@]12C=CC(=O)C=C1CC[C@@H]1[C@@H]2[C@@H](O)C[C@@]2(C)[C@@H]1CC[C@]2(O)C(=O)CO,0.34
6,CCCCOCCOc1nc(-c2ccc(C(=O)O)c(F)c2)sc1C,0.152
7,O=C(O)c1nc(=O)[nH]c(=O)[nH]1,0.587
8,C[C@H]1COC2=C1C(=O)C(=O)c1c2ccc2c1CCCC2(C)C,-0.0946
9,Cc1cn([C@@H]2C[C@@H](O)[C@H](CO)O2)c(=O)[nH]c1=O,1.9
10,CS(=O)(=O)c1ccc(C2=C(c3ccccc3)C(=O)OC2)cc1,0.766
11,Cc1ccccc1C(C(=O)NC1CCCCC1)N(C(=O)CNc1ccc(C#N)cc1)c1cccc(F)c1 (stereo not given),0.305
12,CCCCC(F)(F)[C@@]1(O)CC[C@H]2[C@H](CC(=O)[C@@H]2CCCCCCC(=O)O)O1,0.425
13,CC[C@H](C=C[C@@H](C)[C@H]1CC[C@H]2[C@@H]3CC=C4C[C@@H](O)CC[C@]4(C)[C@@H]3CC[C@]12C)C(C)C,0.915
14,Cc1cc2c(cc1C1(c3ccc(C(=O)O)cn3)CC1)C(C)(C)CCC2(C)C,-2.74
15,CO[C@H]1O[C@@H]2O[C@@]3(C)CC[C@@H]4[C@@H](C)CC[C@@H]([C@H]1C)[C@@]24OO3,0.926
